Measured values reported in the supplement of paper PMC11732987, “Enantioselective OTUD7B fragment discovery through chemoproteomics screening and high-throughput optimisation” (Communications Chemistry, 2025).

Columns and labels:
Assay in all cases: log2 ratio of Biotin-Ahx-Ub-VS probe labelling (fragment/DMSO); higher = less target engagement (more negative = stronger competition), active = hit call of the paper (q ≤ 0.05, log2 ratio ≤ -1)
Conditions in all cases: compound concentration: 200 uM; treatment time: 3 h
USP34 = USP34 (UniProt Q70CQ2)
Procedure, shortened: (§1)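 HEK293T lysate in Tris/CHAPS/IGEPAL buffer with protease inhibitors (495 µg per sample) was given fragment at 200 µM or vehicle for 3 h, in triplicate. It then received Biotin-Ahx-Ub-VS at 0.5 µM final for 1 h. Labelled DUBs were NeutrAvidin-enriched, digested with LysC and trypsin, and run by diaPASEF LC-MS/MS. Values are average log2 fragment/vehicle ratios by unpaired t-test on global-median-normalised Spectronaut quantities of proteins with ≥2 unique peptides.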

USP36 = target: T1, USP36 (UniProt Q9P275)
T1 sequence (whole entry): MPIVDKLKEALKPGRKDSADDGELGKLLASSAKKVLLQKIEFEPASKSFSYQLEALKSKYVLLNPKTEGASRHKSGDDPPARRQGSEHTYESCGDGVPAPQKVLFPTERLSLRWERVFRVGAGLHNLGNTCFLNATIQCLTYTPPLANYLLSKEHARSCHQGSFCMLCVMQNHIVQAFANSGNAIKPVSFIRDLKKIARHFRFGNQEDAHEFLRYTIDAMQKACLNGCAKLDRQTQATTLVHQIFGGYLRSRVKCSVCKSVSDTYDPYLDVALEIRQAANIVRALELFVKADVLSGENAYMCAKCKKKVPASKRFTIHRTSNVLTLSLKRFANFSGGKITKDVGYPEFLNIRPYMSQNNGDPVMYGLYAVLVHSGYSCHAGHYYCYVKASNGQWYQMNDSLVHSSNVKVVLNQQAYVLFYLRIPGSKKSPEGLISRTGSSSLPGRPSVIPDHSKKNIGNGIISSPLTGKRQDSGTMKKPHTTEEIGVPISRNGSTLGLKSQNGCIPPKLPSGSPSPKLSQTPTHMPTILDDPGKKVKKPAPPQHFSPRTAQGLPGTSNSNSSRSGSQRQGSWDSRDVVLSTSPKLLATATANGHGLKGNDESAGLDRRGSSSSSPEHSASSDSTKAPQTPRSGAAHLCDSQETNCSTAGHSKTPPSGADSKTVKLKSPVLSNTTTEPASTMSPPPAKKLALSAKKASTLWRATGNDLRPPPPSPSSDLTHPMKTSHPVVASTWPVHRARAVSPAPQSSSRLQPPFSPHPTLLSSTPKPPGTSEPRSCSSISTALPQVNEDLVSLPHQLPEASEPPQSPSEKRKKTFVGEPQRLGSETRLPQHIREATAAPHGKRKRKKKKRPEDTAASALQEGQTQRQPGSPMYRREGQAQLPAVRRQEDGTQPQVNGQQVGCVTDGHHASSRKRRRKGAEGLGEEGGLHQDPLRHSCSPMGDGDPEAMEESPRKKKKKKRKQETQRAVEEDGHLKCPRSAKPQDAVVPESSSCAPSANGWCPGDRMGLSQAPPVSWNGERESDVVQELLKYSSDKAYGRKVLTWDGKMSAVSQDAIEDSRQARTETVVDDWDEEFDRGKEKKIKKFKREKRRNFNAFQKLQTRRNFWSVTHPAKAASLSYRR
Procedure, shortened: as §1

USP38 = target: T2, USP38 (UniProt Q8NB14)
T2 sequence (whole entry): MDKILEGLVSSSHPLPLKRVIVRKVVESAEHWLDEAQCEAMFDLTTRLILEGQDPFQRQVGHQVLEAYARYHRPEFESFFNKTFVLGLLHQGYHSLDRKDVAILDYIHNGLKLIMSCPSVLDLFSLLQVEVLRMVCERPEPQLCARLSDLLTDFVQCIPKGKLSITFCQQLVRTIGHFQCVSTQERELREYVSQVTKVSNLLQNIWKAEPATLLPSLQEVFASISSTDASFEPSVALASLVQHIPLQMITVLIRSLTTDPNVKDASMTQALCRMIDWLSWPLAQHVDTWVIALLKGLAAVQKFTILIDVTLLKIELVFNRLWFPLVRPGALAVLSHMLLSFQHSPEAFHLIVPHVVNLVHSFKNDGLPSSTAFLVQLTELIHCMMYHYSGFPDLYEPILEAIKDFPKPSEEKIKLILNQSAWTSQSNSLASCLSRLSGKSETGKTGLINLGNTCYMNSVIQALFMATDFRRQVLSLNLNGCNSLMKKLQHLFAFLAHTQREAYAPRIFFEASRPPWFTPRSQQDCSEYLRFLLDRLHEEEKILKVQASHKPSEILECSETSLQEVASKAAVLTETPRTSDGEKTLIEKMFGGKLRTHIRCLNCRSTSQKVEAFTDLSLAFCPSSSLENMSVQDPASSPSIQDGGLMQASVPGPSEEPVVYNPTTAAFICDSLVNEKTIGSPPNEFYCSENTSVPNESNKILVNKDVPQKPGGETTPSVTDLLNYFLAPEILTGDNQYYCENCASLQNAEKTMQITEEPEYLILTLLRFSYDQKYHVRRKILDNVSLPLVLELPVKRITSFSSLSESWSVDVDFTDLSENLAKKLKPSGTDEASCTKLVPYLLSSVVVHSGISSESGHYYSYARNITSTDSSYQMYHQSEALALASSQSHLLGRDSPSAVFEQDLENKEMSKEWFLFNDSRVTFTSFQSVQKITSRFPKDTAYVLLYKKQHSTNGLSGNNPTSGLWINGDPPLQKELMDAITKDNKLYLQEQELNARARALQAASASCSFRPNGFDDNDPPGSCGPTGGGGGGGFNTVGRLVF
Procedure, shortened: as §1

USP39 = target: T3, USP39 (UniProt Q53GS9)
T3 sequence (whole entry): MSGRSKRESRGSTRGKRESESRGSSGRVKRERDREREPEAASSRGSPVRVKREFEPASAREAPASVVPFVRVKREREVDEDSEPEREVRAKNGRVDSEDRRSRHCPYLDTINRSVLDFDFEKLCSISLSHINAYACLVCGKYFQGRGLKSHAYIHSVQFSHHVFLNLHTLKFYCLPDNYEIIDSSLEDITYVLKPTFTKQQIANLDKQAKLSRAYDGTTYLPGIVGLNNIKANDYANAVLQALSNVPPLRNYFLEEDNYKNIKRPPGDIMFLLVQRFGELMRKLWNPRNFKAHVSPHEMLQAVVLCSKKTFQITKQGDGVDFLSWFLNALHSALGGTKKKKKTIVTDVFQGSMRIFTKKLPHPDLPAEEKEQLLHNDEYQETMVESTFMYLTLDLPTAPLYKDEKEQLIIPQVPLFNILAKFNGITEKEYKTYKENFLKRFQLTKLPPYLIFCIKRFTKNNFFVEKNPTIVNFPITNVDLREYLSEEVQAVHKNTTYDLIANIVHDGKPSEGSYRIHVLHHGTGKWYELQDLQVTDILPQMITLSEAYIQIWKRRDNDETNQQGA
Procedure, shortened: as §1

USP4 = target: T4, USP4 (UniProt Q13107)
T4 sequence (whole entry): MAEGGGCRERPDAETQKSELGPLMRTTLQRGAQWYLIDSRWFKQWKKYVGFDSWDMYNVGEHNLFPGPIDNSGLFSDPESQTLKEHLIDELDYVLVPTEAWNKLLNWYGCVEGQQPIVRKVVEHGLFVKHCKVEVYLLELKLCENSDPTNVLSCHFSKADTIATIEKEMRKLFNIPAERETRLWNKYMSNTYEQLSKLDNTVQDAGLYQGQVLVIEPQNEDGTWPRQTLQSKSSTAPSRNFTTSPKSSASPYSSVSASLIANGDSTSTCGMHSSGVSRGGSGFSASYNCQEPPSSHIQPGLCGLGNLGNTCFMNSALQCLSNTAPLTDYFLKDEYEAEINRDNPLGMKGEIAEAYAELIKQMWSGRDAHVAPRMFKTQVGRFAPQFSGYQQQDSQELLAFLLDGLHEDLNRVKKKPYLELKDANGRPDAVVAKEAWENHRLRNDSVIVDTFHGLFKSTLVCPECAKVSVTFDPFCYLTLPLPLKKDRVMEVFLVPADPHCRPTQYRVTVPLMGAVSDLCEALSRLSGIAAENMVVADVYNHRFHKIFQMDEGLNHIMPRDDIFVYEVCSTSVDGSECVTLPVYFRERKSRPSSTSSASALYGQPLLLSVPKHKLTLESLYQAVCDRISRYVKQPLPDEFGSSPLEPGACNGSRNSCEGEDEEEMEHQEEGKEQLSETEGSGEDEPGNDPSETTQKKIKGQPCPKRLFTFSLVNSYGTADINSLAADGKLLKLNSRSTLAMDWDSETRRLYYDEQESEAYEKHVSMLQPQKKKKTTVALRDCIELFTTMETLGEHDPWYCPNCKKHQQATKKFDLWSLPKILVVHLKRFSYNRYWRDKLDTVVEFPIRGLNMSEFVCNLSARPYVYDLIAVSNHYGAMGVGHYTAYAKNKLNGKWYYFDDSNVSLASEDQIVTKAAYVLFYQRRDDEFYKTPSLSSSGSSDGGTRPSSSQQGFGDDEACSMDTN
Procedure, shortened: as §1

Measured: log2 ratio of Biotin-Ahx-Ub-VS probe labelling

Sequence of USP34 (Q70CQ2 whole entry, the tested form may be a part): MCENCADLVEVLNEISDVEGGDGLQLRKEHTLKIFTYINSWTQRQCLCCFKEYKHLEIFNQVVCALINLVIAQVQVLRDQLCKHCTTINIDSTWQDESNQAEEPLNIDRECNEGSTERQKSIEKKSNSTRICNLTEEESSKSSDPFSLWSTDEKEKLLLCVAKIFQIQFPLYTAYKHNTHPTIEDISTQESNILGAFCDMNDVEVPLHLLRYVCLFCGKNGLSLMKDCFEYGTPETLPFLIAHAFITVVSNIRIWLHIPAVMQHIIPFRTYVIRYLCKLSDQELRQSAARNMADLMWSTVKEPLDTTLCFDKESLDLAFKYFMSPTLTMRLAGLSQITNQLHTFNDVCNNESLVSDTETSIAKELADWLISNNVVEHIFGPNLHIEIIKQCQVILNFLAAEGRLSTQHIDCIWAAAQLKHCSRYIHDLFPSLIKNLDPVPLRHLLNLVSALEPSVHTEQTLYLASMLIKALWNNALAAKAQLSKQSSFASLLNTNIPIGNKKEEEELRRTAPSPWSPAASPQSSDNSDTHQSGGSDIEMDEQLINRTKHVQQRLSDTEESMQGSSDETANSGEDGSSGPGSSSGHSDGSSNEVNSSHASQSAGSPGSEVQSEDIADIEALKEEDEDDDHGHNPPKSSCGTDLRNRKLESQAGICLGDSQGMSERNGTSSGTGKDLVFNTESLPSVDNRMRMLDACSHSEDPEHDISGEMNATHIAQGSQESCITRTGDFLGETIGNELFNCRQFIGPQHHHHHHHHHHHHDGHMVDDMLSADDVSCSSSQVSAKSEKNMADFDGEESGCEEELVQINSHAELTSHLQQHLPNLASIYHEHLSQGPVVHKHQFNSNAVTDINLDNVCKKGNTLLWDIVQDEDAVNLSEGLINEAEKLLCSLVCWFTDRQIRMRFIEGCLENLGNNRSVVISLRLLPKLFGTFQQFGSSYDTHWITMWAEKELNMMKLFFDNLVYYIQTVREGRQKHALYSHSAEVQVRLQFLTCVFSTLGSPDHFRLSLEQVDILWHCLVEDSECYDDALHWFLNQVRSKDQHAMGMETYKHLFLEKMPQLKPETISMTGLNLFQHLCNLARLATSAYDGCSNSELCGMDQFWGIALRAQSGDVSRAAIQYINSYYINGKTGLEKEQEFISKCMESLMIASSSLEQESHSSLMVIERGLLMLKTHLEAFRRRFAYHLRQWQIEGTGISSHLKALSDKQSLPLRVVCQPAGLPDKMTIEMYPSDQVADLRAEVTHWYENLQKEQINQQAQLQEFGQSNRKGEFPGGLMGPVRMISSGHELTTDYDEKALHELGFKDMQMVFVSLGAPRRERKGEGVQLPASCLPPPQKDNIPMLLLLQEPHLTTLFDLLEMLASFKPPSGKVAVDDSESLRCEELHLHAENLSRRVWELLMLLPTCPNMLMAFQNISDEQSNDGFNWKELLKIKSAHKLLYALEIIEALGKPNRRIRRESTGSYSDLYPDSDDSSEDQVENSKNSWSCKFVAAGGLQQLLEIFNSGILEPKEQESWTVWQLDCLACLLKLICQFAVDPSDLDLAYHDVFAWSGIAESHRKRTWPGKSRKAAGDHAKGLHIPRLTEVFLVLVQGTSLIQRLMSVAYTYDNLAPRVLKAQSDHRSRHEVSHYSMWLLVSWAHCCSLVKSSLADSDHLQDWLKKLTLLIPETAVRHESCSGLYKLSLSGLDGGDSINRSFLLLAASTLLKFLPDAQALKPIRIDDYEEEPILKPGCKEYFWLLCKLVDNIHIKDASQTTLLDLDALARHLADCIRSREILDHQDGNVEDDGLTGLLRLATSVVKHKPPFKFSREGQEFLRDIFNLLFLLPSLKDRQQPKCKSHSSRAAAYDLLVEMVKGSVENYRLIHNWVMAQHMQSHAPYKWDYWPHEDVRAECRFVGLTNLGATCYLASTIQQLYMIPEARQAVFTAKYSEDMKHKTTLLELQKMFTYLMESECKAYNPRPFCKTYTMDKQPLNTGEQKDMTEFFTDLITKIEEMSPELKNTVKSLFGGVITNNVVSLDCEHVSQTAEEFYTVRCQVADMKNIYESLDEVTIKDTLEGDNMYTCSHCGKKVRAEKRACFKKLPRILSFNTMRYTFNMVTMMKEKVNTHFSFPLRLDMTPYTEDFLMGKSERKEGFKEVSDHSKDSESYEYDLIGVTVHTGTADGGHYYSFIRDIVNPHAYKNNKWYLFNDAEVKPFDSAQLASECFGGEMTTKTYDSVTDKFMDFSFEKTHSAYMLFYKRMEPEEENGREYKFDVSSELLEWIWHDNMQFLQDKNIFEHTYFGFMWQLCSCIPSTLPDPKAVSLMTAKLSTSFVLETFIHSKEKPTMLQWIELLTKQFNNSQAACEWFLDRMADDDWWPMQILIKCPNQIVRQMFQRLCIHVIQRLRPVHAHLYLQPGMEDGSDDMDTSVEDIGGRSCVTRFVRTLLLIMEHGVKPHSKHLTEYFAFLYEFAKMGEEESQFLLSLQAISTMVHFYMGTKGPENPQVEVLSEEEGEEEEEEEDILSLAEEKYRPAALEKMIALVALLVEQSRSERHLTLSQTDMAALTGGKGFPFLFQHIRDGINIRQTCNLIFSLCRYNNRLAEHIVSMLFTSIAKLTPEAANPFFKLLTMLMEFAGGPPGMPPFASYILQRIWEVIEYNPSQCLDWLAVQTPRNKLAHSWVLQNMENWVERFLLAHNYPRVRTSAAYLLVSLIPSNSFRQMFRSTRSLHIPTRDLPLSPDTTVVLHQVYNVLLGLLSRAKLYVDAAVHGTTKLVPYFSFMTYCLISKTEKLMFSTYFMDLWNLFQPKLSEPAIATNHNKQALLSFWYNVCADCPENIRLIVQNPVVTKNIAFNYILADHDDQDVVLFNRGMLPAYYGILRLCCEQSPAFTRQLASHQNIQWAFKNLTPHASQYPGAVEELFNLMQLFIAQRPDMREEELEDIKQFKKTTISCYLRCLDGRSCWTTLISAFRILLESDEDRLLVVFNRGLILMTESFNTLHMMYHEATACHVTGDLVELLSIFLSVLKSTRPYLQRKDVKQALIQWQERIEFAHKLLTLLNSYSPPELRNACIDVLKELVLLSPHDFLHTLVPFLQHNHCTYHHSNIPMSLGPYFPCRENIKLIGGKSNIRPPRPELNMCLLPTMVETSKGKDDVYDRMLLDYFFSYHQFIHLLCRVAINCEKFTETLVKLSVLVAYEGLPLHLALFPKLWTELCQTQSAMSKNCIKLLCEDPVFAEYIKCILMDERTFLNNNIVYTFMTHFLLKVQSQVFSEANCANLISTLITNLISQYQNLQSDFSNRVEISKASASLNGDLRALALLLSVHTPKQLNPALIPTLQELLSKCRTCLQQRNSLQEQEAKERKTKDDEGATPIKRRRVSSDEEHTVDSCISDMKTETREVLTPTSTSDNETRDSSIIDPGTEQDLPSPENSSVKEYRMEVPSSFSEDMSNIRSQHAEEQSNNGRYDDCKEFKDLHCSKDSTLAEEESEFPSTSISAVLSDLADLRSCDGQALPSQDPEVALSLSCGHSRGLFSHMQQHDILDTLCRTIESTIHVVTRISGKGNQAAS

O=C(CCl)Nc1cccc(NC(=O)c2ccccc2)c1
inactive: USP34 0.0355 | USP36 -0.11 | USP38 0.15 | USP39 0.0551 | USP4 0.199
